Data on 38 compounds can be found in PubChem BioAssay (EPA / NIEHS).

Test [1] in a line: CCTE_Shafer_MEA_acute_spike_number: CCTE's Neural Acute Assay for Total Number of Spikes, Shafer Lab (AID 2284008). An outline of the steps:
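Primary rat cortical neurons on 16-electrode MEA wells; on DIV 13 or 15, 40-min baseline then 40-min recording with compound (0.03-40 uM) at 37 C. Spikes detected at 8x rms noise; percent change versus baseline, DMSO as negative control.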

Test [2] in a line: CCTE_Shafer_MEA_acute_firing_rate_mean: CCTE's Neural Acute Assay for Mean Firing Rate, Shafer Lab (AID 2284009).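 Further: analyzed for loss of signal so actives lower firing rate relative to DMSO.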 The procedure, abridged:
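Spontaneous spiking of primary rat cortical networks, DIV 13/15, 37 C. Compound 0.03-40 uM, n ≥3 wells; 40 min baseline vs 40 min treated. Endpoint fitted in loss-of-signal direction against DMSO.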

A short description of test [3]: CCTE_Shafer_MEA_acute_burst_number: CCTE's Neural Acute Assay for Single-Electrode Bursts, Shafer Lab (AID 2284013). An outline of the steps: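 Burst totals were derived with adaptive spike detection (8x rms threshold) on filtered signals from rat cortical cultures; change relative to pre-treatment baseline after 40-min compound exposure (0.03-40 uM) was fitted in the negative direction against DMSO.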

Test [4] is described as follows: CCTE_Shafer_MEA_acute_burst_duration_mean: CCTE's Neural Acute Assay for Mean Burst Duration, Shafer Lab (AID 2284014).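 Further: hits are decreases in mean burst duration relative to DMSO controls.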 An outline of the steps: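 Acute exposure of mature rat cortical networks (DIV 13 or 15) grown on microelectrode arrays to 0.03-40 uM compound. Mean burst duration compared with the 40-min pre-dose baseline over a 40-min post-dose recording at 37 C.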

Test [5] in a line: CCTE_Shafer_MEA_acute_per_burst_spike_number_mean: CCTE's Neural Acute Assay for Average Number of Spikes Per Burst, Shafer Lab (AID 2284015).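 Further: hits are decreases in mean spikes per burst versus baseline.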 The procedure, abridged:
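Rat primary cortical neurons on 48-well MEAs (DIV 13 or 15) were treated with 0.03-40 uM compound at 37 C. Mean spikes per burst over 40 min were recorded before and after exposure and expressed as percent change from baseline, relative to DMSO.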

Test [6] can be described thus: CCTE_Shafer_MEA_acute_interburst_interval_mean: CCTE's Neural Acute Assay for Mean Interburst Interval, Shafer Lab (AID 2284016).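 Further: percent change of mean interburst interval versus each well's own pre-dose baseline; curves fitted for decrease in interburst interval relative to DMSO.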 The procedure, abridged: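 Rat primary cortical neurons on 48-well MEAs at DIV 13 or 15 were exposed acutely to 0.03-40 uM. Spikes detected at 8x rms noise, 37 C. Mean interburst interval from 40 min recordings expressed as percent change from 40 min pre-treatment baseline.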

A short description of test [7]: CCTE_Shafer_MEA_acute_burst_percentage_mean: CCTE's Neural Acute Assay for Percentage of Spikes in a Burst, Shafer Lab (AID 2284017). The procedure, abridged: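 Primary rat cortical neurons on 48-well MEA plates, treated on DIV 13 or 15 at 0.03-40 uM. Spikes detected at 8x rms noise at 37C; percent change from 40-min baseline to 40-min post-dose recording, fitted versus DMSO.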

Test [8] in a line: CCTE_Shafer_MEA_acute_burst_percentage_std: CCTE's Neural Acute Assay for Standard Deviation of Burst Percentage, Shafer Lab (AID 2284018).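 Further: fitted in the negative direction so actives lower burst percentage SD.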 The procedure, abridged: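 Primary rat cortical neurons on 16-electrode MEA wells were recorded 40 min at baseline (DIV 13 or 15), then 40 min after compound (0.03-40 uM), at 37 C. Well value is SD across electrodes of spikes-in-bursts/total spikes; endpoint is percent change, DMSO-referenced.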

Test [9] in a line: CCTE_Shafer_MEA_acute_per_network_burst_spike_number_mean: CCTE's Neural Acute Assay for Average Number of Spikes in a Network Burst, Shafer Lab (AID 2284019). An outline of the steps:
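Acute exposure of rat primary cortical networks (DIV 13/15) on MEAs; adaptive spike detection at 8x rms noise, 37 C. Percent change in spikes per network burst after 40 min with compound (0.03-40 uM), negative direction vs DMSO.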

Test [10] is described as follows: CCTE_Shafer_MEA_acute_per_network_burst_spike_number_std: CCTE's Neural Acute Assay for Standard Deviation of Number of Spikes in a Network Burst, Shafer Lab (AID 2284020).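 Further: fitted for decrease in spike-number SD versus DMSO so actives lower it.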 An outline of the steps:
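Acute MEA exposure, rat cortical neurons, 0.03-40 uM. Per-well % change versus own baseline; DMSO as negative control.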

Test [11] can be described thus: CCTE_Shafer_MEA_acute_per_network_burst_electrodes_number_mean: CCTE's Neural Acute Assay for Mean Number of Electrodes in a Network Burst, Shafer Lab (AID 2284021).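 Further: curves fitted for decreases only so hits reduce electrodes per burst.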 An outline of the steps: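 Rat primary cortical neurons on 16-electrode MEA wells were recorded 40 min at baseline on DIV 13 or 15, then 40 min after compound (0.03-40 uM), at 37 C. Value is percent change per well, fitted in loss direction versus DMSO.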

Test [12] is described as follows: CCTE_Shafer_MEA_acute_network_burst_percentage: CCTE's Neural Acute Assay for Percentage of Network Bursts, Shafer Lab (AID 2284022).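 Further: curves fitted for loss so actives lower network burst percentage.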 An outline of the steps:
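Primary rat cortical neurons on 16-electrode MEA wells, treated on DIV 13 or 15 with compound (0.03-40 uM); 40-min baseline and 40-min post-exposure recordings at 37 C. Value is percent change in spikes within network bursts versus baseline, DMSO negative control.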

Test [13] addresses Nucleoli Translocation, AR (gene 367) (UniProt P10275). Kind of test: UPITT_HCI_U2OS_AR_TIF2_Nucleoli_Antagonist: University of Pittsburgh U2OS Androgen Receptor-Transcriptional Intermediary Factor 2 (AR-TIF2) Antagonism High Content Imaging Assay for Nucleoli Translocation (AID 2283997; active means hit-call score of the fitted dose curve at least 0.9, where 1 is the maximum). An outline of the steps:
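An antagonist-mode imaging screen: engineered U2OS (AR-RFP, TIF2-GFP) exposed to 20 uM compound, 0.2% DMSO. Activity reflects nucleolar red fluorescence change relative to DHT baseline.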

Test [14] has as its target Ratio of Nucleoli Translocation and Cytoplasm, AR (gene 367) (UniProt P10275). Kind of test: UPITT_HCI_U2OS_AR_TIF2_Nucleoli_Cytoplasm_Ratio_Agonist: University of Pittsburgh U2OS Androgen Receptor-Transcriptional Intermediary Factor 2 (AR-TIF2) Agonism High Content Imaging Assay for Ratio of Nucleoli Translocation and Cytoplasm (AID 2284000; active means hit-call score of the fitted dose curve at least 0.9, where 1 is the maximum;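 further: hits raise the red nucleolar to cytoplasm ratio above vehicle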). An outline of the steps:
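Primary screen at 20 uM final (0.2% DMSO), then triplicate confirmation and dose-response from 0.195 to 50 uM final (0.5% DMSO). Cells: U2OS with AR-RFP and TIF2-GFP. Endpoint is the nucleoli/cytoplasm red-fluorescence ratio, gain-of-signal vs DMSO.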

A short description of test [15]: CCTE_Harrill_HTTr_Viability_MCF7: CCTE's 6-hour Cell Viability Assessment for the High-Throughput Transcriptomics (HTTr) Platform, in MCF-7 cells cultured in DMEM + 10% fetal bovine serum, Harrill Lab (AID 2284010). An outline of the steps:
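Eight-point concentration series, six-hour exposure. Propidium iodide exclusion imaged to assess membrane integrity as a cytotoxicity readout; bidirectional fitting was done with DMSO as negative control and activity baseline.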

The nature of test [16]: CCTE_Harrill_HTTr_Apoptosis_MCF7: CCTE's 6-hour Apoptosis Assessment for the High-Throughput Transcriptomics (HTTr) Platform, in MCF-7 cells cultured in DMEM + 10% fetal bovine serum, Harrill Lab (AID 2284011). An outline of the steps:
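MCF-7 cells in DMEM + 10% fetal bovine serum were exposed to chemicals for 6 hours over an eight-point dilution series. Caspase-3/7 activation was imaged by high content imaging with CellEvent Caspase 3/7 Green; bidirectional fitting used DMSO as baseline.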

Test [17] is described as follows: CCTE_Harrill_HTTr_CellCount_MCF7: CCTE's Cell Proliferation Assessment for the High-Throughput Transcriptomics (HTTr) Platform, Harrill Lab (AID 2284012; active means hit-call score of the fitted dose curve at least 0.9, where 1 is the maximum;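 further: count of Hoechst-stained nuclei per well by high-content imaging in MCF-7 cells; cells exposed to compound for six hours; intended direction is loss of nuclei count meaning fewer cells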). An outline of the steps:
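For this full-screen endpoint, MCF-7 cultures received eight compound dilutions for six hours. Well nuclei counts from Hoechst imaging were analyzed relative to DMSO.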

Inconclusive results are not listed. Active and inactive are the calls of the source. How the source made its calls, unless noted: active means hit-call score of the fitted dose curve at least 0.9, where 1 is the maximum; inactive means score below 0.9.

Chain of Ratio of Nucleoli Translocation and Cytoplasm, AR (gene 367) (P10275 whole entry, looked up): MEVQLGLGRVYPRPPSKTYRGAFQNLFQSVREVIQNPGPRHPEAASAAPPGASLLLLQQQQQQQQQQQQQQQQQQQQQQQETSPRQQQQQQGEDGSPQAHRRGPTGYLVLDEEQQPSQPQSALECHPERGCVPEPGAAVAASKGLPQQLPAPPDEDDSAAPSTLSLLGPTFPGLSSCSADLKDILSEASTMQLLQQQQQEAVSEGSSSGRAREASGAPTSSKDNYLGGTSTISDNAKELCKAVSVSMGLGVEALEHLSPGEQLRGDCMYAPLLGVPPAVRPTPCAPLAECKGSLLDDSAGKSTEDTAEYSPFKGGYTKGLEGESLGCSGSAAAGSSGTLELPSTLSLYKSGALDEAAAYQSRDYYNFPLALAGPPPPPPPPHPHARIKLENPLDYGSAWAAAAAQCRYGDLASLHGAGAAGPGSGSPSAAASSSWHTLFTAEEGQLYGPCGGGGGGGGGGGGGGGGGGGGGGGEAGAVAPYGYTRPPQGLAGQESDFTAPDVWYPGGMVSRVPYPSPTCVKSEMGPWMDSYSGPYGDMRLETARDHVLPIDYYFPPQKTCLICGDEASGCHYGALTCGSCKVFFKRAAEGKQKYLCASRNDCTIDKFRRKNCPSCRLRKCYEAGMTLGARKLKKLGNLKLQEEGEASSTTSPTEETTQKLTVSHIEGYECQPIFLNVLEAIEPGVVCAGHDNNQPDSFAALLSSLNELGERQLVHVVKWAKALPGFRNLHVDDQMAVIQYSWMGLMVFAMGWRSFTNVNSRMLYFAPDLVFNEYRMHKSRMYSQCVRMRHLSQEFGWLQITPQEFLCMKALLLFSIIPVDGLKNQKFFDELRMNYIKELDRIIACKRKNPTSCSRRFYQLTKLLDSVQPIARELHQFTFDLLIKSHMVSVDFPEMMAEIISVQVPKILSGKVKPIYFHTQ
Chain of Nucleoli Translocation, AR (gene 367) (P10275 whole entry, looked up): as above

On to `OC1OC[C@@H](O)[C@H](O)[C@H]1O` (stereo partly drawn), for which the compound was classed as inactive in [1], in test [2], in test [3], in test [4], in test [5] and in [6]. Moreover, the call in test [7], in test [9], in test [10], in test [11] and in [12] was inactive. In addition, in test [8], the AC50 was 1.21 µM (active).

On to `CCCCC[Si](OCC)(OCC)OCC`, for which the outcome in [13] and in [14] was inactive.

On to `C[C@]12CC[C@H]3[C@@H](CCC4=CC(=O)CC[C@@]43C)[C@@H]1CC[C@@H]2C(=O)CO`, for which the result in test [15] and in test [16] was inactive.

For `Nc1ccc(S(N)(=O)=O)cc1`, the result in [15], in test [16] and in [17] was inactive.

Regarding `C#C[C@]1(O)CC[C@H]2[C@@H]3CCC4=Cc5oncc5C[C@]4(C)[C@H]3CC[C@@]21C`, the result in [15], in [16] and in test [17] was inactive.

Consider `CC(=O)O[C@]1(C(C)=O)CC[C@H]2[C@@H]3C[C@H](C)C4=CC(=O)CC[C@]4(C)[C@H]3CC[C@@]21C`, for which the result in test [15] and in test [16] was inactive.

For the compound `CC(CCO)CCc1ccccc1` (stereo not drawn), the result in [15] and in test [16] was inactive.

Turning to `CCCCO`, the outcome in [15] and in test [16] was inactive.

As to `CCN(CC)CCOC(=O)c1ccc(N)cc1`, the result in test [15], in test [16] and in test [17] was inactive.

Consider `O=C(O)CCCCCCCC(=O)O`, for which the outcome in test [15] and in test [16] was inactive.

Take `NC(N)=NC(=O)c1nc(Cl)c(N)nc1N`: the outcome in test [15] and in [16] was inactive.

On to `CN1Cc2c(N)cccc2C(c2ccccc2)C1` (stereo not drawn), for which the result in test [15] and in test [16] was inactive.

For `Cc1ccc(C(=O)c2cc(O)c(O)c([N+](=O)[O-])c2)cc1`, the result in [15] and in test [16] was inactive.

On to `N#Cc1ccccc1`, for which the result in test [15], in [16] and in [17] was inactive.

In the case of `O=C(O)Cc1cccc2ccccc12`, the result in [15], in test [16] and in [17] was inactive.

Consider `CC(C)=CCCC(C)=CCCC(C)=CCO`, for which the outcome in [15], in test [16] and in [17] was inactive.

`Cc1c(Cl)c(=O)oc2cc(O)ccc12`: the outcome in [15], in test [16] and in [17] was inactive.

Take `COC(=O)C1=C(C)NC(C)=C(C(=O)OCCN(C)Cc2ccccc2)C1c1cccc([N+](=O)[O-])c1` (stereo not drawn): the result in [15] and in test [16] was inactive.

Turning to `COC(C)CCO` (stereo not drawn), the outcome in test [15] and in [16] was inactive.

For the compound `CC1CCC(C(C)(C)O)CC1` (stereo not drawn), the outcome in [15] and in test [16] was inactive.

Take `CCCCCCCCCC=O`: the result in test [15], in [16] and in test [17] was inactive.

Consider `Clc1ccc2c(c1)C(N1CCNCC1)=Nc1ccccc1O2`, for which the outcome in [15], in test [16] and in test [17] was inactive.

For `Cc1c(N(C)C)c(=O)n(-c2ccccc2)n1C`, the outcome in [15], in test [16] and in test [17] was inactive.

For `O=C(O)COCCN1CCN(C(c2ccccc2)c2ccc(Cl)cc2)CC1` (stereo not drawn), the result in test [15], in test [16] and in test [17] was inactive.

In the case of `CC(C)[C@H]1CC[C@@H](C)CC1=O`, the result in test [15], in [16] and in test [17] was inactive.

In the case of `O=C(O)c1ccc([N+](=O)[O-])cc1`, the outcome in test [15] and in [16] was inactive.

Turning to `CCCc1c(OCCCOc2ccc(OCC(=O)O)cc2)ccc(C(C)=O)c1O`, the result in test [15], in test [16] and in test [17] was inactive.

Take `Cc1cccc(C)c1C`: the result in test [15] and in [16] was inactive.

Turning to `CC1CC(OC(=O)c2ccccc2O)CC(C)(C)C1` (stereo not drawn), the outcome in test [15], in test [16] and in test [17] was inactive.

Turning to `C=O`, the result in test [15], in test [16] and in [17] was inactive.

Regarding `O=C[C@H](O)[C@H](O)[C@H](O)CO`, the outcome in test [15] and in test [16] was inactive.

With `S=C(S)NCCNC(=S)S`, the outcome in [15] and in [16] was inactive.

On to `CC(=O)OCC=Cc1ccccc1`, for which the outcome in test [15] and in test [16] was inactive.

On to `Cc1cccc(Nc2ccccc2C(=O)O)c1C`, for which the outcome in test [15] and in test [16] was inactive.

As to `CCCCCCCCCCCCOCCO`, the result in [15] and in test [16] was inactive.

With `CCCCN`, the result in [15] and in test [16] was inactive.

With `CN(CCOc1ccc(CC2SC(=O)NC2=O)cc1)c1ccccn1` (stereo not drawn), the outcome in test [15], in [16] and in [17] was inactive.

Regarding `NC(=O)NC1NC(=O)NC1=O` (stereo not drawn), the result in test [15], in test [16] and in test [17] was inactive.

Usually AC50 stands for the concentration at which the activity in the assay is half-maximal.
